Assay results reported in PubChem BioAssay (Tox21).
Several values for one entry are separate records, joined by “and”; a condition that tells them apart may be missing. Equal values may be shown once. Records with an inconclusive call do not appear. Some compounds were tested as several samples or in several runs, with calls that do not always agree. Activity calls are given as the source filed them. Unless noted, calls follow the shape of the dose curve; as a rule, active = well fitted curve in the direction sought with a large enough effect in the repeat runs; inconclusive = weak or mixed curves; inactive = no such curve, though single readings can be large; an effect the other way counts as inactive or inconclusive.

Assays:
[1] = qHTS assay to identify small molecule antagonists of the progesterone receptor (PR) signaling pathway - cell viability counter screen (AID 1346798); also: nearly all actives have a fitted effect of over 50% in size; also: potency is read from the fitted curve at half-maximal effect
Procedure, shortened: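 Counter screen for cytotoxicity: viability of PR-UAS-bla HEK293T cells was measured with CellTiter-Glo luminescence following 16 hr compound exposure in the presence of R5020.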

[2] = qHTS assay to identify small molecule agonists of the progesterone receptor (PR) signaling pathway - cell viability counter screen (AID 1346799; calls by dose curve; also: nearly all actives have a fitted effect of over 45% in size; also: potency is read from the fitted curve at half-maximal effect)
Procedure, shortened: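 Cells (PR-UAS-bla HEK293T) are plated at 3,000/well in 2% charcoal-stripped FBS medium, rested 6 hr, dosed and incubated 16 hr at 37C. CellTiter-Glo is then added and luminescence measured after 30 min at room temperature.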

[3] = qHTS assay to identify small molecule antagonists of the TGF-beta/Smad signaling pathway - cell viability counter screen (AID 1346824); also: nearly all actives have a fitted effect of over 50% in size; also: potency is read from the fitted curve at half-maximal effect
Procedure, shortened: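 Cytotoxicity counter-screen run in the same wells as the beta-lactamase Smad reporter read: CellTiter-Glo luminescence after 30 min at room temperature. HEK 293T SBE-bla cells had 5 hr compound exposure at 37 C with TGF-beta1 (0.25 ng/mL stock).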

[4] = qHTS assay to identify small molecule agonists of the TGF-beta/Smad signaling pathway - cell viability counter screen (AID 1346829); also: nearly all actives have a fitted effect of over 45% in size; also: potency is read from the fitted curve at half-maximal effect
Procedure, shortened: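 SBE-bla HEK 293T cells plated overnight, compound exposure 5 hr at 37 C. Viability read in the same wells by CellTiter-Glo luminescence after 30 min at room temperature, following the beta-lactamase read.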

[5] = target: Thyrotropin-releasing hormone receptor (Homo sapiens) (UniProt P34981); assay: qHTS assay to identify small molecule agonists of the thyrotropin-releasing hormone receptor (TRHR) signaling pathway (AID 1346891; calls by dose curve; also: potency is read from the fitted curve at half-maximal effect;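 as to activation: HEK293 cells expressing TRHR with calcium dye readout; series mostly up to about 58 µM; % is scaled to controls: 0 for no effect and ±100 for the full control effect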)
Thyrotropin-releasing hormone receptor (Homo sapiens), sequence (P34981 whole entry, looked up): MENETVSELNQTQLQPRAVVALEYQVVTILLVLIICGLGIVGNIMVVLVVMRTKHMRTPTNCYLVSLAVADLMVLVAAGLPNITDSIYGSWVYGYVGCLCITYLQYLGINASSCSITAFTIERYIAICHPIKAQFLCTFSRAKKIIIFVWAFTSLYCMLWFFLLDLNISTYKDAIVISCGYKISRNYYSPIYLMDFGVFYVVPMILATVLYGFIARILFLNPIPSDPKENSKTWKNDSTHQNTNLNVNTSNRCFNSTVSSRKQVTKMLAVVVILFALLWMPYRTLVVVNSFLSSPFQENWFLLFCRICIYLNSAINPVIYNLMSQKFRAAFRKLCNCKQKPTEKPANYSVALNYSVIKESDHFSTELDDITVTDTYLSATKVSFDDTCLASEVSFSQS
Procedure, shortened: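 Cells: TRHR-Hek293, seeded and incubated 18 h. Dye loading: 2 h at 37 °C. Compound added from DMSO stock by pin tool. Read-out: kinetic calcium fluorescence over 3 min.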

[6] = Human pregnane X receptor (PXR) small molecule agonists, qHTS cell viability counter screen (AID 1346977); also: nearly all actives have a fitted effect of over 50% in size; also: potency is read from the fitted curve at half-maximal effect
Procedure, shortened: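 Cytotoxicity counter screen run in the same wells as the PXR luciferase assay, using PXR-Luc HepG2 cells in charcoal-stripped serum medium. Viability: CellTiter-Fluor fluorescence after 24hr compound treatment.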

[7] = qHTS assay to identify small molecule agonists of the TGF-beta/Smad signaling pathway (AID 1346859; active = well fitted activation curve with a large enough effect in the signal ratio in the repeat runs, not every such curve was filed as active; the % refers to the signal ratio; also: series mostly up to about 77 µM; % is scaled to controls: 0 for no effect and ±100 for the full control effect)
Procedure, shortened: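 Reporter line: HEK 293T with stably integrated SBE-controlled beta-lactamase. Compound exposure lasts 5 hr at 37 C and 5% CO2; substrate loading follows for 2 hr at room temperature, with emission read at 460 and 530 nm.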

[8] = target: Thyrotropin-releasing hormone receptor (Homo sapiens) (UniProt P34981); assay: qHTS assay to identify small molecule antagonists of the thyrotropin-releasing hormone receptor (TRHR) signaling pathway (AID 1346877; active = well fitted inhibition curve with a large enough effect in the repeat runs, not every such curve was filed as active; also: series mostly up to about 51 µM; % is scaled to controls: 0 for no effect and ±100 for the full control effect)
Procedure, shortened: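 Following an 18 h incubation at 37 °C and a 2 h calcium dye load, TRHR-HEK293 cells were exposed to compound (5 min, room temperature) and challenged with TRH, 1 nM final.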

[9] = target: Progesterone receptor (Homo sapiens) (UniProt P06401); assay: qHTS assay to identify small molecule antagonists of the progesterone receptor (PR) signaling pathway (AID 1346795; active = well fitted inhibition curve with a large enough effect in the signal ratio in the repeat runs, not every such curve was filed as active; the % refers to the signal ratio; also: potency is read from the fitted curve at half-maximal effect)
Progesterone receptor (Homo sapiens), sequence (P06401 whole entry, looked up): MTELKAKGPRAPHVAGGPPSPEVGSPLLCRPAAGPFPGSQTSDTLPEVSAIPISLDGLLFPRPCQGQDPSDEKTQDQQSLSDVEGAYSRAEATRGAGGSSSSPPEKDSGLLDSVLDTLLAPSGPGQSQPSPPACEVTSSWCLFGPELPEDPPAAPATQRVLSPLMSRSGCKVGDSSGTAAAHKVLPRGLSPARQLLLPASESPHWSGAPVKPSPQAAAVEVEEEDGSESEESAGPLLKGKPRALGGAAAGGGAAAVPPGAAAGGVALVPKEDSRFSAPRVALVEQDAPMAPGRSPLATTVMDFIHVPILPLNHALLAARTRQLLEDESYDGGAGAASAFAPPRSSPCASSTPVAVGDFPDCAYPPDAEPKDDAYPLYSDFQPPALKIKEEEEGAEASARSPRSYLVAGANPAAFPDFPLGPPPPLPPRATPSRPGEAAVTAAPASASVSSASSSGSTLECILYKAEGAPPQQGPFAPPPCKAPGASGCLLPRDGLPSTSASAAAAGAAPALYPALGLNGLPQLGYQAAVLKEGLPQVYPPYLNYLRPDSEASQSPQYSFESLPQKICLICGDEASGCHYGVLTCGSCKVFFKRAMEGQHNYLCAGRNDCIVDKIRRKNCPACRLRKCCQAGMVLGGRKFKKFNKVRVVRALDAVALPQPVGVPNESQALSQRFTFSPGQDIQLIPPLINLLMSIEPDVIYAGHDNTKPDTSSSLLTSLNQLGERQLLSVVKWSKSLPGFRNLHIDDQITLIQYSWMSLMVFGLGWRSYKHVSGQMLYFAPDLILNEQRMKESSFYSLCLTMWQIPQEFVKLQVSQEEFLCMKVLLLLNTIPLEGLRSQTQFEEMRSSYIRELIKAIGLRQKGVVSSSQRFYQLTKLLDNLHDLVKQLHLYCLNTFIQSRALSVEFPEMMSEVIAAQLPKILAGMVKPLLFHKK
Procedure, shortened: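 Antagonist mode: compounds tested against 1 nM (final) promegestone stimulation in HEK293T cells expressing PR-UAS-bla reporter, 16 hr at 37C, 5% CO2; beta-lactamase activity detected via B/G FRET substrate after 2 hr at room temperature.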

CCCCCCCCCCCCCCCC[n+]1ccccc1
active: Potency [1] 50.8 µM and 61.1 µM and 60.3 µM | Potency [2] 50.8 µM and 54.5 µM | Potency [3] 43.6 µM [middle of 4 runs] | Potency [4] 54.2 µM [middle of 4 runs] | Potency [6] 30.6 µM [middle of 4 runs]
36.3 µM (active) and inactive: Potency [5]

Cc1cc(C)c(C2=C(OC(=O)CC(C)(C)C)C3(CCCC3)OC2=O)c(C)c1
inactive: Potency [1] | Potency [2] | Potency [3] | Potency [4] | outcome [7] | Potency [6]

O=[N+]([O-])O.O=[N+]([O-])O.[Cd]
active: Potency [1] 3.06 µM | Potency [2] 4.86 µM | Potency [6] 5.45 µM
inactive: outcome [3]

COC12CC[C@@]3(C[C@@H]1C(C)(O)C(C)(C)C)[C@H]1Cc4ccc(O)c5c4[C@@]3(CCN1CC1CC1)[C@H]2O5 (stereo partly drawn)
active: Potency [1] 43 µM | Potency [2] 38.3 µM | Potency [3] 48.6 µM | Potency [4] 38.6 µM | Potency [6] 54.1 µM
inactive: outcome [7]

N#Cc1ccccc1N
inactive: Potency [1] | Potency [2] | Potency [3] | outcome [7] | Potency [8] | Potency [5] | Potency [6]

C[C@@H]1O[C@@H](O[C@H]2C[C@@H](O)[C@]3(CO)[C@H]4[C@H](O)C[C@]5(C)[C@@H](C6=CC(=O)OC6)CC[C@]5(O)[C@@H]4CC[C@]3(O)C2)[C@H](O)[C@H](O)[C@H]1O
active: Potency [1] 81.9 nM and 150 nM | Potency [2] 116 nM and 168 nM
inactive: Potency [8]

Clc1ccc(CSC(Cn2ccnc2)c2ccc(Cl)cc2Cl)cc1 (stereo not drawn)
active: Potency [1] 6.68 µM
inactive: Potency [3] | Potency [4] | outcome [7] | Potency [8] | Potency [5]

Clc1ccc(CO/N=C(\Cn2ccnc2)c2ccc(Cl)cc2Cl)c(Cl)c1
inactive: Potency [3] | Potency [4] | outcome [7] | Potency [8] | Potency [5]
active: Potency [1] 21.1 µM | Potency [2] 15 µM

CC(C)CC(C)Nc1ccc(Nc2ccccc2)cc1 (stereo not drawn)
inactive: outcome [7] | Potency [8] | Potency [5]
active: Potency [9] 47.7 µM | Potency [6] 53.5 µM

CC(=O)[O-].[Tl+]
inactive: Potency [1] | Potency [2] | Potency [3] | Potency [4] | outcome [7]
active: Potency [6] 27.5 µM

CN(C)C(=S)[S-].CN(C)C(=S)[S-].[Cu+2]
inactive: activation [7] -6.22% [at 15.8 µM]
active: Potency [1] 1.18 µM | Potency [2] 1.49 µM | Potency [3] 4.23 µM | Potency [6] 5.92 µM

CC1CCC(C(C)C)C(OC(=O)c2ccccc2N)C1 (stereo not drawn)
active: Potency [1] 60.3 µM | Potency [2] 53.7 µM
inactive: outcome [7] | Potency [8] | Potency [5]

O=C(CCl)C(Cl)Cl
active: Potency [1] 43.7 µM | Potency [2] 27.6 µM | Potency [6] 15.5 µM
inactive: Potency [3] | Potency [4] | outcome [7] | Potency [8]

c1ccc2cc3c(cc2c1)-c1cccc2cccc-3c12
inactive: Potency [1] | Potency [2] | Potency [3] | Potency [4] | Potency [6]

CC(=[OH+])/C=C(/C)[O-].CC(=[OH+])/C=C(\C)[O-].CC(=[OH+])/C=C(\C)[O-].[Al]
inactive: Potency [1] | Potency [2] | Potency [3] | Potency [4] | outcome [7] | Potency [6]

CCOCn1c(-c2ccc(Cl)cc2)c(C#N)c(Br)c1C(F)(F)F
inactive: Potency [8] | Potency [5]
active: Potency [1] 12.2 µM | Potency [2] 12.2 µM | Potency [6] 0.864 µM

Clc1ccc(CCC(Cn2ccnc2)Sc2c(Cl)cccc2Cl)cc1 (stereo not drawn)
active: Potency [1] 11.9 µM | Potency [2] 21.1 µM
inactive: Potency [3] | Potency [4]

CC1(C)CN=C(NN=C(/C=C/c2ccc(C(F)(F)F)cc2)/C=C/c2ccc(C(F)(F)F)cc2)NC1
active: Potency [1] 38.6 µM | Potency [2] 21.7 µM | Potency [3] 38.9 µM | Potency [4] 34.7 µM | Potency [6] 12.2 µM

N#Cc1c(-c2ccc(Cl)cc2)[nH]c(C(F)(F)F)c1Br
active: Potency [1] 4.33 µM | Potency [2] 6.86 µM | Potency [6] 0.77 µM
inactive: Potency [4] | Potency [8]

O=[N+]([O-])c1c2ccccc2cc2ccccc12
active: Potency [1] 27 µM
inactive: Potency [3] | Potency [4] | Potency [8] | Potency [5]

CC(C)Oc1cccc(NC(=O)c2ccccc2C(F)(F)F)c1
inactive: Potency [4] | Potency [8] | Potency [5] | Potency [6]

CC(C)OC(=S)S
inactive: Potency [3] | Potency [4] | outcome [7] | Potency [8] | Potency [5] | Potency [6]
active: Potency [1] 7.7 µM

O=c1oc2ccccc2c(O)c1Cc1c(O)c2ccccc2oc1=O
inactive: Potency [3] | Potency [4] | outcome [7]

CC(C)[C@H](C(=O)O[C@H](C#N)c1cccc(Oc2ccccc2)c1)c1ccc(Cl)cc1
inactive: Potency [3] | outcome [7] | Potency [6]

O=[N+]([O-])c1cc(C(F)(F)F)c(Cl)c([N+](=O)[O-])c1Cl
inactive: Potency [8] | Potency [5]
active: Potency [1] 54.5 µM | Potency [3] 49 µM | Potency [6] 27.3 µM

CC(C)(C)C(O)/C(=C\c1ccc(Cl)cc1Cl)n1cncn1 (stereo not drawn)
inactive: Potency [3] | Potency [4] | outcome [7]
active: Potency [6] 74 µM

C=CCC1=C(C)C(OC(=O)C2C(C=C(C)C)C2(C)C)CC1=O (stereo not drawn)
inactive: Potency [4] | outcome [7] | Potency [8]

Nc1ccc(Sc2ccc(N)cc2)cc1
inactive: Potency [4] | outcome [7] | Potency [8]

COc1ccc(OC)c(C=O)c1
inactive: Potency [1] | Potency [3] | outcome [7] | Potency [8] | Potency [5] | Potency [6]

Oc1ccc(C2(c3ccc(O)cc3)CCCCC2)cc1
inactive: Potency [3] | outcome [7] | Potency [8] | Potency [5]
active: Potency [6] 57.9 µM

CC(=O)C(Cl)(Cl)Cl
active: Potency [6] 8.34 µM
inactive: Potency [1] | Potency [3] | outcome [7] | Potency [8] | Potency [5]

CC(C)(c1ccc(O)c(-c2ccccc2)c1)c1ccc(O)c(-c2ccccc2)c1
inactive: Potency [8] | Potency [5]
active: Potency [2] 30.6 µM | Potency [4] 34.7 µM | Potency [6] 30.6 µM

CN(C)[C@@H]1C(=O)C(C(N)=O)=C(O)[C@@]2(O)C(=O)C3=C(O)c4c(O)ccc(Cl)c4[C@@](C)(O)[C@H]3C[C@@H]12
inactive: Potency [1] | Potency [3] | Potency [4] | Potency [8] | Potency [5]

CCCOCC(=Nc1ccc(Cl)cc1C(F)(F)F)n1ccnc1
inactive: Potency [3] | Potency [4] | outcome [7] | Potency [8] | Potency [5]
active: Potency [6] 61.1 µM
